# Cardio protect: myocardial damage modulation in H9c2 cells. H9c2 cardiomyocytes, H2O2 injury protection, ATPLite, 2 h. protection from H2O2 cell death, % at 20 µM. 0.63% of 360,000 active;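 active = compounds giving at least 50% protection of heart cells from peroxide-induced death in the single-dose screen, raw or plate-pattern-corrected value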;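 also: 0% = DMSO wells with peroxide and 100% = DMSO wells without peroxide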
# ALR inh: human ALR oxidase inhibition via reduced H2O2. P55789. inhibition, % (test concentration not listed). purified ALR, DTT oxidation, H2O2 HRP-luminol luminescence. AID 485317. 3.8% of 290,000 active;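 active = mean replicate inhibition above about 79%, with every replicate also reaching it, limit read from the data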
# Target sequence (P55789 whole entry, looked up): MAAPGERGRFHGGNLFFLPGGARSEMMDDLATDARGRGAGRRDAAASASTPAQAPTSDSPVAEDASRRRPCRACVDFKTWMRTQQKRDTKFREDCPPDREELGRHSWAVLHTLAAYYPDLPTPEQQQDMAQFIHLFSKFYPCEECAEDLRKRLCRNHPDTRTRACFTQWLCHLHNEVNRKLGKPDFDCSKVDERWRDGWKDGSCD
# NTR1 agonist: NTR1 (human) agonism; P30989; NTR1-U2OS beta-arrestin-GFP spot imaging, agonist mode; activation, % at 20 µM; 0.17% of 330,000 active; AID 493036;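 active = activation at or above 40% of the spot to cytoplasm intensity ratio, with at least 20 cells analyzed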;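 also: 0% = DMSO without peptide and 100% = 100 nM NTR1 peptide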
# UBC9 SUMO inh: SUMOylation inhibition; 0.36% of 290,000 active; P63279; HTRF SUMOylation assay, SAE1/SAE2 + UBC9, in vitro; inhibition, % at 35 µM; in the data active = inhibition above about 50%, passing the limit was not always enough
# Target sequence (P63279 whole entry, looked up): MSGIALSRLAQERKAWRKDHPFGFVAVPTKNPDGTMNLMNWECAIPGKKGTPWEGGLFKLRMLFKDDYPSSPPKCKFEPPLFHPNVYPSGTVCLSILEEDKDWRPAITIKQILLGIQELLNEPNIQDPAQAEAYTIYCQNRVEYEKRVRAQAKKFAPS
# An asterisk follows results filed as active; · = no result shown. Most compounds without a hit are left out; they make up all but 3.9% or so of the library.
SMILES,Cardio protect,ALR inh,NTR1 agonist,UBC9 SUMO inh
Cc1cccc(N(CC(=O)NCc2ccco2)C(=O)CNS(=O)(=O)c2ccc(F)cc2)c1,-6,2,0,14
COc1ccc(OC)c(C2Nc3ccccc3NC3=C2C(=O)CC(C)(C)C3)c1 (configuration not stated),5,99*,2,18
O=C(O)c1ccc2c(c1)C(=O)N(c1cccc(-c3nc4ccccc4s3)c1)C2=O,-22,-3,1,70*
Clc1cccc(N2CCN(Cc3nnc(-c4ccccc4)o3)CC2)c1,-6,3,-2,-5
CCS(=O)(=O)c1ccc2oc(Nc3cccc(OC)c3)nc2c1,8,97*,4,11
CCOC(=O)Cn1c(=NC(=O)c2sc3ccccc3c2Cl)sc2cc(S(N)(=O)=O)ccc21,-5,3,·,·
CCCCCCSc1nc(O)c(C2OC(=O)c3c2ccc(OC)c3OC)c(=O)n1-c1ccccc1 (configuration not stated),2,98*,0,11
Cc1ccc(/C=N/Nc2ccc(C(=O)O)cc2)s1,-10,99*,-1,-4
Cc1ccc(-c2cc(C(=O)N/N=C/c3c(C)nn(-c4ccccc4)c3C)[nH]n2)cc1,38,·,·,-2
CC1(C(=O)Nc2nc3ccccc3s2)CC1(Br)Br (configuration not stated),-8,-2,·,-9
Cc1nc2ccc(N)cc2s1,-2,99*,0,-5
CC(C)Cn1c(N)c(C(=O)COC(=O)CCNS(=O)(=O)c2ccccc2)c(=O)n(C)c1=O,-8,0,4,·
Fc1cccc(Nc2nc3ccccc3n3cnnc23)c1,27,-12,3,8
Cc1ccc(-c2n[nH]c(=O)c3ccccc23)cc1S(=O)(=O)Nc1ccccc1,83*,2,-1,9
O=C(CCN1C(=O)c2ccccc2C1=O)N1CCN(C(=O)c2ccccc2)CC1,7,-1,0,27
Cn1c(=O)[nH]c(=O)c2c1[nH]c(=S)n2Cc1ccc(Cl)cc1,1,99*,0,2
CC(CCc1ccccc1)NC(=O)CN1CCN(c2ccccc2)CC1 (configuration not stated),-3,99*,0,1
CCc1nc2ccccc2c(C(=O)OCC(=O)Nc2ccc(S(=O)(=O)N3CCOCC3)cc2)c1C,-3,70,11,-3
COc1ccc(CNc2nc3ccccc3n2CCN2CCOCC2)cc1,14,94*,-1,4
CN(C)S(=O)(=O)c1ccc2nc(NC(=O)c3cccs3)sc2c1,-11,86*,-1,19
COC(=O)C1CSC(C(=O)OC)N1C(=O)Nc1ccccc1 (configuration not stated),3,·,2,4
CCN1CCN(c2ncnc3c2c(-c2ccccc2)cn3-c2ccc(F)cc2)CC1,12,-39,4,-14
O=C1CCCC(O)=C1C=Nc1ccc(O)cc1,7,99*,0,7
CCOC(=O)C(C)/C(C)=N/NC(=O)c1cc2ccccc2cc1O (configuration not stated),61*,·,1,17
COc1ccc(C(CC(=O)N2CCN(c3ccccc3)CC2)c2c(OC)cc(OC)c3ccc(=O)oc23)cc1 (configuration not stated),51*,0,-5,12
SMILES,Cardio protect,ALR inh,NTR1 agonist,UBC9 SUMO inh
Cc1ccc(NC(=O)CSc2nnc(CCC(=O)O)c(=O)[nH]2)cc1,-8,98*,5,16
Cc1nn(CC(=O)NCc2ccccc2)c(=O)c2cccn12,3,0,0,9
Cc1ncc([N+](=O)[O-])n1CC(=O)Nc1ccc(Cl)cc1,0,-6,-1,4
Cc1cccc(NC(=O)c2cccc(N3C(=O)C4C5C=CC(C6CC56)C4C3=O)c2)c1 (configuration not stated),-8,89*,3,15
C/C(=N/NC(=O)c1ccccn1)c1ccncc1,2,-6,-2,19
CCOCCCNC(=O)CSc1ccccc1,6,-5,1,12
C#CCOCCOCCOCCNc1nc(N2CCN(C(=O)[C@H](Cc3ccc(O)cc3)n3cc([C@@H](N)C(C)CC)nn3)CC2)nc(N2CCN(C(=O)[C@H](Cc3cc4ccccc4[nH]3)n3cc([C@@H](N)CC(C)C)nn3)CC2)n1 (some centres not stated),·,-8,-1,-13
CC(C)(C)N(Cc1ccccc1)C(=O)COC(=O)Cn1[nH]c(=O)c2ccccc2c1=O,27,·,·,·
COc1ccc(C(CC(=O)O)NC(=O)COc2ccccc2)cc1OC (configuration not stated),-1,23,0,21
CCCSc1ccc(-c2nn(-c3ccccc3)cc2/C=C(/C#N)C(=O)N2CCOCC2)cc1,-8,-6,4,17
CCCOc1ccc(-c2nnc(N)s2)cc1,-17,-3,0,13
COc1ccc2oc3cc(C)[n+]([O-])c(-c4ccc(C)cc4)c3c2c1,38,93*,5,12
O=C(CNC(=O)c1ccccc1F)OCC(=O)N1CCCCC1,2,-2,-2,-5
C[C@]12c3[nH]c4ccc(Cl)cc4c3CCN1C(=O)[C@@H](CC(=O)NCc1cccc(C(F)(F)F)c1)C[C@@H]2C(=O)N1CCCCC1,-14,·,9,·
COc1ccc(NC(=O)c2c3c(nc4ccccc24)CCC3)cc1,0,4,5,26
COC(=O)c1ccc(/C=N/NC(=S)NC(C)C)cc1,-4,-4,1,-4
O=c1c(O)c(-c2ccccc2)oc2cc(O)ccc12,79*,·,·,·
Nc1nnc(SCC(=O)OCC(=O)Nc2ccc(Br)cc2)s1,0,99*,2,5
CSC1=NCCN1S(=O)(=O)c1ccccc1,3,-20,0,-5
N#C/C(=C\c1ccc(N2CCCCC2)o1)C(N)=O,-1,90*,-3,-3
CCOC(=O)c1c(C)c(C(=O)Nc2ccc(N(C)C)cc2)c(C)n1CC,2,99*,·,-24
COc1ccccc1NCCC(=O)OCC(=O)Nc1ccccc1Cl,-2,·,2,·
CC(=O)c1ccc(S(=O)(=O)NC2CC(=O)N(c3ccc(C)cc3)C2)cc1 (configuration not stated),-5,-2,0,·
COc1ccc(Cl)cc1NC(=O)CSc1sc2c(O)cc(=O)[nH]c2c1C#N,1,99*,-1,20
Fc1ccccc1NC(=S)Nc1cccc2cnccc12,30,22,2,98*
Cc1[nH]c2c(Br)cccc2c1[C@H]1[C@@H](CC#N)C1(C)C,0,4,12,-12
NNC(=O)c1cc(-c2cccs2)nc2ccccc12,7,-5,0,21
O=C(N/N=C(/CC(=O)c1cccs1)C(F)(F)F)c1ccc(O)cc1,8,80*,0,-3
Oc1cc(O)cc(-c2cc3ccc(O)cc3o2)c1,-10,99*,1,·

# Source: PubChem
